Compound activity as filed in PubChem BioAssay.
In the library only some 2.6% were active in any assay of this set; here they are far more common.
Cruzain noTriton – blocks cruzain activity in detergent-free assay | P25779 | purified cruzain, Z-FR-AMC fluorescence, no detergent | Potency, µM, for the others: max response, negative = inhibition, hits mostly inhibitors | actives 2.3% (n = 200,000);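 also: plate controls were enzyme without inhibitor for no effect and buffer without enzyme for full effect; nearly all actives have a fitted effect of over 40% in size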
Target sequence (P25779 123-467 limits assumed): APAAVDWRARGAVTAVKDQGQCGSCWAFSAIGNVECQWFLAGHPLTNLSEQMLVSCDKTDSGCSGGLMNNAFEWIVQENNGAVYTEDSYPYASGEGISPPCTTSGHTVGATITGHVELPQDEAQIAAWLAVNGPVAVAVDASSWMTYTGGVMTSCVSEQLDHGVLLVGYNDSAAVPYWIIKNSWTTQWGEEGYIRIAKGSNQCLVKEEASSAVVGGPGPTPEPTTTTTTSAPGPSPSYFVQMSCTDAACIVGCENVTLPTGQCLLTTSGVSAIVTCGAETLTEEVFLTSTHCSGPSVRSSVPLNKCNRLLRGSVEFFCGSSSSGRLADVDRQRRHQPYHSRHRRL
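Purified cruzain at 1.5 nM, pre-incubated 15 min with compound at room temperature in 100 mM sodium acetate pH 5.5, 5 mM DTT, 0.00005% Triton X-100. Reaction started with 2 uM Z-FR-AMC; AMC fluorescence increase over 60 s gives rate.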
Cruzain Triton – blocks cruzain activity in presence of Triton detergent. purified cruzain, Z-FR-AMC fluorescence, 0.01% Triton. P25779. AID 1478. actives 0.43% (n = 200,000). Potency, µM, without a hit: max response, negative = inhibition, usual class: inhibitors;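 also: plate controls were neutral wells for no effect and buffer without enzyme for full effect; nearly all actives have a fitted effect of over 40% in size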
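15 min RT preincubation of 1.5 nM cruzain with compound, then 2 uM Z-FR-AMC added; kinetic AMC fluorescence, 60 s delta. Triton X-100 0.01%, pH 5.5.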
An asterisk follows results filed as active; ? = inconclusive. Calls follow the shape of the dose curve; as a rule, active = well fitted curve in the direction sought with a large enough effect; inconclusive = small, poorly fitted or top-dose-only effect, or another doubt; inactive = no such curve, though single readings can be large; an effect the other way counts as inactive or inconclusive. Potency is read from the fitted curve at half-maximal effect.

SMILES	Cruzain noTriton	Cruzain Triton
O=C1c2ccccc2C(=O)N1SC1CCCCC1	6.3µM*	14µM*
C=Cc1ccc(COc2ccc3oc(-c4ccccc4)c(C(=O)OCC)c3c2)cc1	32µM*	-6%
CCc1nnc(NS(=O)(=O)c2ccc(NC(=S)NC(=O)/C=C/c3ccc(OC)cc3)cc2)s1	-17%	22µM*
Cc1nn(-c2ccccc2)c(N2CCCC2)c1/C=N/n1cnc2scc(-c3ccccc3)c2c1=O	-3%	-1%
Cc1cc(C)c(Cn2c3ccccc3c3cnn(CC(=O)NC4CCC(C)CC4)c(=O)c32)c(C)c1 (stereo not given)	2µM*	-2%
O=C(O)/C(Cc1cn[nH]n1)=N\O	7%	-2%
Cc1ccc([N+](=O)[O-])cc1-c1ccc(/C=N\n2nnnc2N)o1	0%	-10%
Cc1ccccc1C(=O)NC(=S)Nc1sc2c(c1C#N)CCC(C)C2 (stereo not given)	16µM*	2%
O=S(=O)(c1ccccc1C(F)(F)F)N1CCN(S(=O)(=O)c2ccccc2C(F)(F)F)CC1	20µM*	3%
COc1ccc(C2=C(C)C(=O)N(Cc3ccc(C(=O)NCc4ccc(C)cc4)cc3)S2(=O)=O)cc1	-16%	-7%
CCCS(=O)(=O)N1CCCC(C(=O)N2CCN(c3ccccn3)CC2)C1 (stereo not given)	-4%	3%
CCCOc1ccc(OC(=O)c2sc3ncn(Cc4cccc(F)c4)c(=O)c3c2C)cc1	3%	1%
COc1ccc(/C(O)=C/c2nc3ccccc3n(-c3ccccc3)c2=O)cc1	?	-5%
Cc1ccc(NC(=O)c2nnn(CC(=O)Nc3ccc(C)c(Cl)c3)c2N)c(C)c1	10µM*	1%
CS(=O)(=O)C1=NSC2=NC(=O)/C(=C\c3ccc(-c4ccccc4)o3)C(=N)N21	24%	-16%
COc1ccc(N2CCN(C(=O)Nc3ccc(S(=O)(=O)N(C)C)cc3)CC2)cc1	0%	3%
COc1ccc(-c2cn(-c3ccc(C)cc3)c(S(=O)(=O)CC(=O)Nc3ccc(F)cc3)n2)cc1	16µM*	-11%
O=C(N/N=C/c1cccnc1)/C(=C\c1cccs1)NC(=O)c1ccccc1	-7%	-12%
O=C(c1ccccc1)c1ccc2nc(-c3ccc(NC(=O)c4ccccc4Br)cc3)[nH]c2c1	3%	-3%
COc1ccc(-c2c(C)n([O-])c3c([n+]2=O)CCCC3)c(OC)c1	-6%	0%
COC(=O)C1=NN(c2ccccc2)C2(S1)SC(C(C)=O)=C(C)N2c1ccccc1 (stereo not given)	2%	0%
Cc1noc(/C=C/N(C)C)c1S(=O)(=O)N1CCCC(C(=O)Nc2ccc3c(c2)OCO3)C1 (stereo not given)	-2%	-11%
Cc1cc(C)c(NC(=O)Cn2c(=O)n(CC(=O)NCc3ccccc3Cl)c(=O)c3sccc32)c(C)c1	-5%	-1%
CN1CCN(c2ncc3nc(-c4cccc(C#N)c4)c(=O)n(C)c3n2)CC1	?	18µM*
Cc1ccc(N2C(=O)CS(=O)(=O)C23C(=O)N(Cc2cccc(F)c2)c2ccccc23)cc1Cl (stereo not given)	2µM*	-5%
SMILES	Cruzain noTriton	Cruzain Triton
CCOC(=O)c1ccc(NC(=O)CN(C)S(=O)(=O)c2ccc(OC)cc2)cc1	0%	3%
COc1ccc(/C=N/n2cc(-c3ccccc3)nc2N)cc1	?	-5%
O=C(N/N=C/c1c[nH]c2ccccc12)c1sc2ccccc2c1Cl	-3%	-10%
Cc1nc2c(s1)sc1ccccc12	-1%	0%
CC(=O)c1ccc(NC(=O)c2ccc3nc(-c4ccco4)c(-c4ccco4)nc3c2)cc1	?	14µM*
CCn1c(SCC(=O)Nc2ccccc2)nc2c([nH]c3ccccc32)c1=O	-5%	-3%
C(=C\c1ccccc1)/C=N/Nc1nc(N2CCCCC2)nc(N2CCCCC2)n1	4µM*	1%
COc1cc(NS(=O)(=O)c2ccc(NS(=O)(=O)c3ccccc3)cc2)nc(OC)n1	-3%	-2%
CN1CCN(C2=C(Cl)C(=O)N(c3ccc(Cl)cc3)C2=O)CC1	25µM*	?
CCOC(=O)N1CCC(N2Cc3cccc(C(=O)N4CCN(C5CCCCC5)CC4)c3C2=O)CC1	-5%	2%
O=C(NCCN1CCOCC1)c1cn(CCc2ccccc2)nn1	-1%	1%
Nc1nc(-c2ccc(Cl)cc2Cl)cn1N	-18%	14%
CCOC(=O)c1sc(NC(=O)c2ccccc2OC)nc1C	5%	-6%
O=C(CCN1CCCC1Cc1ccccc1)c1ccc2c(c1)OCCO2 (stereo not given)	20µM*	25µM*
CC(=O)Nc1ccc(S(=O)(=O)N=S(C)C)cc1	4%	-1%
CCCCC(c1nnnn1CS(=O)(=O)c1ccc(C)cc1)N1CCN(c2ccccc2)CC1 (stereo not given)	-17%	0%
O=C(O)c1ccc([N+]2=Cn3c(nc4ccccc43)C2)cc1	3%	-7%
Cc1ccccc1Cn1c(COc2ccc(Cl)cc2)nc2ccccc21	8%	2%
Cc1nc2ccc3nc(NC(=O)c4ccc5c(c4)OCCO5)sc3c2s1	-5%	3%
COc1cccc(NC(=O)/C(C#N)=C/c2c(C)n(Cc3ccccc3)c3ccccc23)c1	7.9µM*	-3%
CCOC(=O)CC(=O)CSc1nc2c(c(-c3cccs3)c1C#N)CCC2	-6%	-8%
Cc1cc(NC(=O)c2ccc3c(c2)C(=O)N(C)C3=O)no1	10%	2%
O=C(NCc1ccc(-c2nc3ccccc3s2)cc1)c1cc2ccccc2o1	13µM*	-3%
Cc1cc(C(=O)NCC(=O)OCC(=O)Nc2ccc(OC(F)F)cc2)ccc1[N+](=O)[O-]	10µM*	11µM*
O=C(CSc1ccc(C(F)(F)F)cc1[N+](=O)[O-])Nc1ccc2ccccc2c1	13µM*	-4%
SMILES	Cruzain noTriton	Cruzain Triton
O=C(Nc1ccc(F)cc1)NC1CCCCC1	0%	5%
CC1=C(c2ccc(C)cc2)S(=O)(=O)N(Cc2ccc(C(=O)Nc3ccccc3C)cc2)C1=O	?	-4%
Cc1ccn2cc(-c3ccc(NC(=O)c4ccco4)cc3)nc2c1	-10%	-11%
Cc1cccc(NS(=O)(=O)c2ccc3c(c2)C(C)(C)C(=O)N3C)c1	-7%	-3%
O=C(C1COc2ccccc2O1)N1CCn2c(nc3ccccc32)C1 (stereo not given)	13µM*	-30%
CCCn1c(-c2ccc(F)cc2)nc2c(NCCN3CCCCC3)nc(C)nc21	-6%	2%
[C-]#[N+]/C(C#N)=C\c1cc(C(C)(C)C)c(O)c(C(C)(C)C)c1	-17%	?
O=C(Cc1ccccc1)Nc1nnc(-c2cccs2)s1	25µM*	1%
COc1ccccc1NS(=O)(=O)c1ccc(N/N=C/c2c(C)nn(-c3ccccc3)c2N2CCCC2)c([N+](=O)[O-])c1	3.2µM*	-1%
CCCCOc1ccc(N2C(=O)CC(N(CCc3ccccc3)C(=O)/C=C/C(=O)O)C2=O)cc1 (stereo not given)	?	0%
Cc1ccc(-n2nc3ccc(NC(=O)c4ccc5c(c4)OCO5)cc3n2)cc1	-6%	-1%
COc1ccccc1OCCn1c(NC(=O)c2ccccc2)nc2ccccc21	1%	1%
COc1cc(-c2nc(-c3ccc(NC(=O)c4ccc5c(c4)OCO5)cc3)no2)cc(OC)c1OC	?	-3%
O=C(CSc1nnnn1-c1ccc(Cl)cc1)NC(=O)Nc1ccc2c(c1)OCCO2	25µM*	-2%
COC(=O)c1ccc(CSc2nnc(NC(=O)C3CC(=O)N(c4ccc5c(c4)OCCO5)C3)s2)cc1 (stereo not given)	0%	-5%
N#CC1=C(N)OC2=C(CCc3ccccc32)C1c1ccccc1 (stereo not given)	-2%	-10%
O=C(c1ccccc1)c1nn(-c2ccc(Cl)cc2)cc1C(=O)c1cc2ccccc2oc1=O	25µM*	-5%
